Laboratory results taken from PubChem BioAssay AID651658 (Broad Institute, 2012).
The campaign covered roughly 340,000 compounds. About 5,100 (1.5%) were called active. The sample holds actives, similar compounds and a random draw of the others, so the mix is not that of the screen. A number with no mark means an inactive call.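 Rule for the calls: active = mean Tm shift, scaled 0 neutral to 100 positive control, at about 1.3% or above, every replicate too (limit read from the data); inconclusive = no clear call, values can overlap the other calls; inactive = the rest.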

Target: Fibroblast growth factor 22 (Homo sapiens) (UniProt Q9HCT0)
Sequence (Q9HCT0 whole entry, looked up): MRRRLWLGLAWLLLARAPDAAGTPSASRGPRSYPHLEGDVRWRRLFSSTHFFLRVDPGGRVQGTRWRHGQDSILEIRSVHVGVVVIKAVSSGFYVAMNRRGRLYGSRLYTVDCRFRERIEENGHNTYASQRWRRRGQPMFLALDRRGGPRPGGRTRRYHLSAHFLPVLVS
Test: FGF22 ligand-induced thermal stabilization – biophysical, thermal shift, single point, FGF22 synaptogenesis inhibitor project, primary screen (AID 651658)
Conditions: recombinant FGF22 thermal shift, SYPRO orange fluorescence; at 9.99 µM; stronger effect = higher value; percent of sucrose octasulfate shift, DMSO zero

| Structure (SMILES) | activity (Tm shift, normalised) |
| --- | --- |
| CCc1cc2cc(OC)ccc2nc1SCC(=O)Nc1cc(OC)c(OC)cc1C(=O)O | 43.1% (active) |
| CO[C@@H]1CN(C)C(=O)c2cc(NC(C)=O)ccc2OC[C@H](C)N(C(=O)CC2CC2)C[C@@H]1C | 0.119% |
| Cc1ccc(NC(=O)c2cccnc2C(=O)Nc2ccc(C)cc2)cc1 | 0.363% |
| Cc1cc(C)cc(NC(=O)CN2C(=O)c3ccccc3C2=O)c1 | -0.094% |
| COc1cccc(C(=O)n2ccc(-c3cccs3)n2)c1 | -0.099% |
| COC(=O)C1=C(C)N(C)C(=S)NC1c1ccccc1 (stereo not given) | 0.104% |
| COc1cccc(S(=O)(=O)N2C[C@@H](O)COC[C@@H]3O[C@H](CC(=O)Nc4ccccc4)CC[C@H]32)c1 | -0.453% |
| CC(C)NC(=O)N(C)C[C@@H]1Oc2c(NC(=O)c3nc4ccccc4s3)cccc2C(=O)N([C@H](C)CO)C[C@H]1C | 29.2% (active) |
| COCC(=O)N1CC[C@H]2[C@H](CO)Nc3ccc(-c4ccc(C(=O)N(C)C)cc4)cc3[C@H]21 | -0.374% |
| O=C(c1cnn2ccccc12)N1CCc2ccccc21 | -0.357% |
| COc1ccccc1C(=O)Nc1ccc(Nc2ccccc2)cc1 | -0.034% |
| CN(C(=O)c1cc2c(=O)n3ccccc3nc2s1)C1CCCCC1 | -0.192% |
| COc1ccccc1-n1c(SCC(=O)Nc2ccc(Cl)cc2)nc(O)c(Cc2ccccc2)c1=O | 43.9% (active) |
| O=C(Nc1cccc(F)c1)NC1CCCCCCC1 | 0.32% |
| COc1ccccc1NC(=O)N1[C@H](C#N)[C@H](c2ccccc2)[C@H]1CO | 1.69% (active) |
| Cc1ccc(S(=O)(=O)N[C@@H]2CC[C@@H](CCn3cc(C4CC4)nn3)O[C@@H]2CO)cc1 | -0.331% |
| C[C@H]1CN([C@@H](C)CO)C(=O)Cc2cc(NC(=O)Cn3cnnn3)ccc2O[C@H]1CN(C)Cc1ccc(C(=O)O)cc1 | -0.049% |
| OCCC1CN(Cc2ccccc2-c2ccco2)CCN1Cc1ccsc1 (stereo not given) | 0.318% |

| Structure (SMILES) | activity (Tm shift, normalised) |
| --- | --- |
| COc1ccc(NC(=O)N(C)C[C@H]2OCCCC[C@H](C)Oc3ccc(NC(=O)c4ccncc4)cc3C(=O)N([C@H](C)CO)C[C@@H]2C)cc1 | -0.473% |
| CN(C)CCCn1c(=O)n(Cc2ccccc2)c(=O)c2c3c(sc21)CCCCC3 | 5.16% (active) |
| O=C(NCC[C@@H]1CC[C@@H](NC(=O)c2ccccc2F)[C@H](CO)O1)c1ccc2c(c1)OCO2 | -0.277% |
| CCC(=O)N1C[C@@H](C)[C@H](OC)CN(C)C(=O)c2ccc(NC(=O)COC)cc2OC[C@@H]1C | 0.031% |
| Cc1ccc(CNC(=O)Cc2cn(C)c3ccccc23)cc1 | -0.058% |
| CCOc1ncccc1C(=O)OCC(=O)Nc1cccc(S(=O)(=O)N2CCCCCC2)c1 | 0.065% |
| C[C@H]1CN([C@@H](C)CO)C(=O)Cc2cc(N(C)C)ccc2O[C@@H]1CN(C)S(=O)(=O)c1ccc(F)cc1 | -0.149% |
| CCCC(=O)N1CC2(CCN(C(=O)C3CC3)CC2)c2c(n(C)c3cc(OC)ccc23)[C@H]1CO | 0.143% |
| CC(C)NC(=O)N(C)C[C@H]1OCCCC[C@H](C)Oc2ccc(NC(=O)CCC(F)(F)F)cc2C(=O)N([C@@H](C)CO)C[C@@H]1C | -0.59% |
| O=C(OCC(=O)N1CCN(C(=O)c2ccco2)CC1)c1cccc(O)c1 | 0.05% |
| O=C1C=C(c2ccccc2)CCC1 | 43.9% (active) |
| Cc1ccc(NC(=O)CCC(=O)c2ccc(Br)cc2)cc1 | 0.05% |
| CS(=O)(=O)N1CCN(C(=O)CSc2ccccc2)CC1 | -0.196% |
| COCC(=O)N1CC2(CN(C(=O)c3cccnc3)C2)c2c([nH]c3cc(OC)ccc23)[C@H]1CO | -0.173% |
| CCCCCOc1ccc(CSC2=NCCN2)cc1[N+](=O)[O-] | 43.9% (active) |
| COc1ccc2c3c([nH]c2c1)[C@H](CO)N(C(=O)C1CCCCC1)CC31CCN(C(=O)c2ccncc2)CC1 | -0.034% |
| Cc1nc2sc3c(c2c(=O)n1NC(=O)CCl)CCCC3 | 0.109% |
